Laboratory results: PubChem BioAssay (NCATS)
Records with an inconclusive call do not appear. Active and inactive are the calls of the source. Unless noted, calls follow the shape of the dose curve; as a rule, active = well fitted curve in the direction sought with a large enough effect; inconclusive = small, poorly fitted or top-dose-only effect, or another doubt; inactive = no such curve, though single readings can be large; an effect the other way counts as inactive or inconclusive.

What was measured:
[1] = P-glycoprotein substrates identified in KB-8-5-11 adenocarcinoma cell line, qHTS therapeutic library screen (AID 1346987); also: nearly all actives have a fitted effect of over 65% in size; also: potency is read from the fitted curve at half-maximal effect
Outline: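 Luminescence from CellTiter-Glo, read 5 min after addition, quantified survival of KB-8-5-11 (P-gp-overexpressing) cells exposed to compounds for 72 h. AC50 was derived from concentration-response curves.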

[2] = Primary qHTS for inhibitors of nuclear receptor binding SET domain protein 2 (NSD2) in an isogenic RCH-ACV NSD2 p.E1099K mutant (9B) (AID 1645876); also: nearly all actives have a fitted effect of over 70% in size; also: potency is read from the fitted curve at half-maximal effect
[3] = Primary qHTS for inhibitors of nuclear receptor binding SET domain protein 2 (NSD2) in an RCH-ACV wild type WT cells (2C) (AID 1645877); also: nearly all actives have a fitted effect of over 70% in size; also: potency is read from the fitted curve at half-maximal effect
CRL-7250 [4] = assay: Cytotoxic Profiling of Annotated Libraries Using Quantitative High-Throughput Screening (AID 1296008); conditions: Five cell lines viability, CellTiter-Glo ATP luminescence, 48-72 h; max response: active compounds read low; also: nearly all actives have a fitted effect of over 60% in size; also: potency is read from the fitted curve at half-maximal effect; as to max response: % is scaled to controls: 0 for no effect and ±100 for the full control effect
Outline: (§1)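 Cells exposed to compounds for 48 or 72 hr at 37 degrees Celsius. Viability read as ATP-coupled luminescence with CellTiter-Glo after 10 min at room temperature.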

HEK293 = assay: as above; conditions: Five cell lines viability, CellTiter-Glo ATP luminescence, 48-72 h; max response: active compounds read low
Outline: as §1

SKOV3 = assay: Primary qHTS to identify gynecologic anti-cancer compounds using libraries of approved drugs and bioactive compounds (AID 1345084); conditions: Gynecologic cancer cell panel viability, ATPlite luminescence, 48 h; series mostly up to 57.5 µM; also: nearly all actives have a fitted effect of over 55% in size; also: potency is read from the fitted curve at half-maximal effect
Outline: (§2)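 In this quantitative HTS, cell killing is estimated from loss of ATP-dependent luciferase light. Cells see five compound concentrations over a 48 h exposure.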

KB-3-1 = assay: Cytotoxic Profiling of Annotated Libraries Using Quantitative High-Throughput Screening (AID 1296008); conditions: Five cell lines viability, CellTiter-Glo ATP luminescence, 48-72 h; max response: active compounds read low; also: nearly all actives have a fitted effect of over 60% in size; also: potency is read from the fitted curve at half-maximal effect; as to max response: % is scaled to controls: 0 for no effect and ±100 for the full control effect
Outline: as §1

[5] = molecular target: Cytochrome P450 2D6 (Homo sapiens) (UniProt P10635); assay: Cytochrome P450 family 2 subfamily D member 6 (CYP2D6) small molecule antagonists: luciferase biochemical (cell-free) qHTS assay (AID 1645840; active = well fitted curve in the direction sought with a large enough effect in the repeat runs; an effect the other way counts as inactive or inconclusive; also: nearly all actives have a fitted effect of over 55% in size; also: potency is read from the fitted curve at half-maximal effect)
Cytochrome P450 2D6 (Homo sapiens), sequence (P10635 whole entry, looked up): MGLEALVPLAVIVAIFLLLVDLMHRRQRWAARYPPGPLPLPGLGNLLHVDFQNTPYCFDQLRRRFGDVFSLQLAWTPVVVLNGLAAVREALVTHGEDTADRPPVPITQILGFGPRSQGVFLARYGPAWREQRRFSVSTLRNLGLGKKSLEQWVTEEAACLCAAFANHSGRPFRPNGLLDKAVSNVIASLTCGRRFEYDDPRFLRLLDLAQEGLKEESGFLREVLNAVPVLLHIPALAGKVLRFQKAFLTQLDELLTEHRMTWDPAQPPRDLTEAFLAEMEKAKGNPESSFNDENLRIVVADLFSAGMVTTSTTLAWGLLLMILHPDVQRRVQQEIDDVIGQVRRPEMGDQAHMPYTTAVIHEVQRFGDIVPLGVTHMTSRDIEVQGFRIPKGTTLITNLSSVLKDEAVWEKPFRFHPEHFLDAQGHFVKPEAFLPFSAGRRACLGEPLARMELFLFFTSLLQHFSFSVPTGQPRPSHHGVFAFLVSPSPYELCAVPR
Outline: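 P450-Glo CYP2D6 system: proluciferin substrate converted by enzyme to luciferin, read by luminescence proportional to activity. Enzyme-substrate mix with compound 10 min at room temperature, then NADPH regeneration 1 h before detection reagent.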

[6] = molecular target: Cytochrome P450 2C9 (Homo sapiens) (UniProt P11712); assay: Cytochrome P450 family 2 subfamily C member 9 (CYP2C9) small molecule antagonists: luciferase biochemical (cell-free) qHTS assay (AID 1645842; active = well fitted curve in the direction sought with a large enough effect in the repeat runs; an effect the other way counts as inactive or inconclusive; also: nearly all actives have a fitted effect of over 55% in size; also: potency is read from the fitted curve at half-maximal effect)
Cytochrome P450 2C9 (Homo sapiens), sequence (P11712 whole entry, looked up): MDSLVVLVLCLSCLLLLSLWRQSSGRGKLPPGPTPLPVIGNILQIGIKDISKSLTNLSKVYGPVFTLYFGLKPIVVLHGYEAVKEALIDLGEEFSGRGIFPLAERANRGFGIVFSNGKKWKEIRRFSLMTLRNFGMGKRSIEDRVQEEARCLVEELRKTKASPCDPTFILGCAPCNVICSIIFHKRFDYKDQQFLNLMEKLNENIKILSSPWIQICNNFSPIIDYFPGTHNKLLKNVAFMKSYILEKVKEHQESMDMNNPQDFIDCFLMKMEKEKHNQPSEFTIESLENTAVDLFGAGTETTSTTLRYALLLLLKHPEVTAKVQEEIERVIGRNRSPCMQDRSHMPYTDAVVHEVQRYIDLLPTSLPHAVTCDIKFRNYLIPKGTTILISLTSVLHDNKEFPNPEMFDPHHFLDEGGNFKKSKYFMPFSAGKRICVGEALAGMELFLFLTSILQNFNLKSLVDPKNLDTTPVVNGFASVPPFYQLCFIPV
Outline: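 P450-Glo CYP2C9 system: proluciferin substrate with enzyme in mix containing 0.4% BSA, 10 min at room temperature, then NADPH regeneration solution added and incubated 1 h at 37C. Detection reagent stopped reaction; luminescence read after 20 min as RLU.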

HACAT = assay: qHTS assay to identify novel small-molecules to repurpose for Merkel cell carcinoma treatment (AID 1296009); conditions: MCC and control cell lines, CellTiter-Glo viability, 72 h; at 44.8 µM (top of the series) unless noted; also: nearly all actives have a fitted effect of over 60% in size
Outline: (§3)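 Dose-response viability screen; 72 hr exposure at 37 degree celsius; CellTiter-Glo added, 10 min room temperature, luminescence read; RLUs scaled between no-cell and DMSO wells.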

NIH3T3 = assay: as above; conditions: MCC and control cell lines, CellTiter-Glo viability, 72 h; at 44.8 µM (top of the series) unless noted
Outline: as §3

CAOV3 = assay: Primary qHTS to identify gynecologic anti-cancer compounds using libraries of approved drugs and bioactive compounds (AID 1345084); conditions: Gynecologic cancer cell panel viability, ATPlite luminescence, 48 h; series mostly up to 57.5 µM; also: nearly all actives have a fitted effect of over 55% in size; also: potency is read from the fitted curve at half-maximal effect
Outline: as §2

HeLa = assay: as above; conditions: Gynecologic cancer cell panel viability, ATPlite luminescence, 48 h; series mostly up to 57.5 µM
Outline: as §2

CRL-7250 [7] = assay: qHTS assay to identify novel small-molecules to repurpose for Merkel cell carcinoma treatment (AID 1296009); conditions: MCC and control cell lines, CellTiter-Glo viability, 72 h; series mostly up to 92 µM; also: nearly all actives have a fitted effect of over 60% in size
Outline: as §3

[8] = P-glycoprotein substrates identified in KB-3-1 adenocarcinoma cell line, qHTS therapeutic library screen (AID 1346986); also: nearly all actives have a fitted effect of over 60% in size
Outline: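 In 1536-well format, 500 cells/well received pinned compound titrations and were incubated 72 h, 5% CO2. Viability was read by CellTiter-Glo; cytotoxic if AC50 < 10 uM and efficacy >50%.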

C[C@@H]1O[C@@H](OC2CCC3(C=O)C(CCC4C3CCC3(C)C(C5=CC(=O)OC5)C(O)CC43O)C2)[C@H](O)[C@H](O)[C@H]1O[C@@H]1O[C@H](CO)[C@@H](O)[C@H](O)[C@H]1O (stereo partly specified)
active: Potency [1] 6110 nM | Potency [2] 2420 nM | Potency [3] 4830 nM | Potency (CRL-7250 [4]) 3060 nM | Potency (HEK293) 3850 nM | Potency (SKOV3) 11200 nM

CC[C@H](O)[C@@H](C)[C@H]1O[C@@H]1C[C@H](C)/C=C/C=C(\C)[C@H]1OC(=O)C[C@H](O)CC[C@@](C)(O)[C@@H](OC(C)=O)/C=C/[C@@H]1C
active: Potency [1] 9.2 nM | Potency [2] 5.8 nM | Potency (CRL-7250 [4]) 16.4 nM | Potency (HEK293) 4.1 nM | Potency (KB-3-1) 5.2 nM
inactive: Potency [3]

O=C(N1CCCCC1Cc1ccccc1)n1cc(-c2ccc(-c3ccccc3)cc2)nn1 (stereo unspecified)
inactive: Potency [5] | max response (CRL-7250 [4]) 2.49% | max response (KB-3-1) -19% | outcome (HACAT) | outcome (NIH3T3) | Potency (CAOV3) | Potency (SKOV3)
active: Potency [6] 2680 nM

C=C1C2(C)CC3C(C)(O)C4=CC(=O)OC(C)(C)C4=CCC3(C)C13C(=O)OC(C)C3(O)C2=O (stereo unspecified)
inactive: Potency [1] | max response (CRL-7250 [4]) -8.29% | max response (HEK293) -2.5% | max response (KB-3-1) -10.5% | Potency (CAOV3) | Potency (HeLa) | Potency (SKOV3)

Cc1ccc2c(c1)[C@H]1CN(C)CC[C@H]1N2C(=O)CSc1nnnn1-c1ccc(Cl)cc1
inactive: Potency [6] | Potency [2] | Potency [3] | max response (CRL-7250 [4]) 0.988% | max response (KB-3-1) -5.2% | outcome (HACAT) | outcome (NIH3T3) | Potency (CAOV3) | Potency (HeLa) | Potency (SKOV3)
active: Potency [5] 10700 nM

CN(Cc1cccc(-c2ccncc2)c1)C(=O)Oc1ccc(-c2ccc(C(N)=O)cc2)cc1
inactive: Potency [1] | Potency [6] | outcome (CRL-7250 [4]) | max response (KB-3-1) 1.21% | Potency (CRL-7250 [7]) | outcome (HACAT) | Potency (CAOV3) | Potency (HeLa) | Potency (SKOV3)

CN=C(NS(=O)(=O)c1ccc(Cl)cc1)N1C[C@H](c2ccccc2)C(c2ccc(Cl)cc2)=N1
inactive: Potency [5] | Potency [6] | outcome (CRL-7250 [4]) | max response (KB-3-1) -19.1% | Potency (CRL-7250 [7]) | Potency (CAOV3) | Potency (HeLa) | Potency (SKOV3)

CC(C)[C@H](NC(=O)c1nn(Cc2ccc(F)cc2)c2ccccc12)C(N)=O
active: Potency [5] 16900 nM | Potency [6] 6740 nM
inactive: Potency [1] | Potency [2] | Potency [3] | max response (CRL-7250 [4]) -7.52% | max response (HEK293) -11.8% | max response (KB-3-1) 0.24% | Potency (CAOV3) | Potency (HeLa) | Potency (SKOV3)

C[C@]12CC[C@@H](O)C[C@@H]1CC[C@@H]1[C@@H]2CC[C@]2(C)C(=O)[C@@H](Br)C[C@@H]12
inactive: max response (CRL-7250 [4]) -20.8% | max response (KB-3-1) 9.47% | outcome (HACAT) | Potency (CAOV3) | Potency (HeLa) | Potency (SKOV3)
active: Potency [2] 6490 nM | Potency [3] 10300 nM

COC(=O)C12C(=O)C(C)(O)C(=O)C1(C)C(C)=CC1C3(C=O)CCC(OC(C)=O)C(C)(C)C3CCC12C (stereo unspecified)
inactive: Potency [1] | max response (CRL-7250 [4]) -2.11% | max response (KB-3-1) 6.36% | Potency (CAOV3) | Potency (HeLa) | Potency (SKOV3)

CC1CCCC(O)CCC/C=C/c2cc(O)cc(O)c2C(=O)O1 (stereo unspecified)
active: Potency [3] 11300 nM
inactive: Potency [8] | Potency [1] | max response (CRL-7250 [4]) -5.57% | outcome (KB-3-1) | Potency (CAOV3) | Potency (HeLa) | Potency (SKOV3)

CCCN(CCC)CCc1ccc(OC)c(OCCc2ccccc2)c1
inactive: Potency [8] | Potency [1] | max response (CRL-7250 [4]) 3.48% | outcome (KB-3-1) | Potency (CAOV3) | Potency (HeLa) | Potency (SKOV3)
active: Potency [5] 213 nM

C[C@@H]1CCC2[C@@H](C)C(=O)OC3O[C@@]4(C)CCC1[C@]32OO4 (stereo partly specified)
inactive: max response (CRL-7250 [4]) -1.83% | max response (KB-3-1) -7.11% | Potency (CAOV3) | Potency (HeLa) | Potency (SKOV3)

CN1CCCCC1Cn1cc(C(=O)c2cc([N+](=O)[O-])ccc2I)c2ccccc21 (stereo unspecified)
inactive: Potency [1] | Potency [2] | Potency [3] | max response (CRL-7250 [4]) 2.06% | outcome (HACAT) | outcome (NIH3T3) | Potency (CAOV3) | Potency (HeLa) | Potency (SKOV3)

C=C1CC[C@H]2[C@@H](/C=C(\C)C(=O)[C@@]3(OC(C)=O)C[C@H](C)[C@H](OC(=O)c4ccccc4)[C@@H]3[C@H]1OC(C)=O)C2(C)C
inactive: Potency [1] | max response (CRL-7250 [4]) 1.55% | max response (KB-3-1) 4.96% | Potency (CAOV3) | Potency (SKOV3)

O=C(C[C@@H]1NCCC[C@H]1O)Cn1cnc2ccccc2c1=O
active: Potency [1] 259 nM | Potency [2] 129 nM | Potency [3] 145 nM | Potency (CRL-7250 [4]) 231 nM | Potency (KB-3-1) 259 nM | Potency (HeLa) 1780 nM

CCCCCn1cc(C(=O)c2cccc3ccccc23)c2ccccc21
active: Potency [6] 1510 nM | Potency (CRL-7250 [4]) 18400 nM
inactive: Potency [1] | Potency [5] | Potency [2] | Potency [3] | max response (KB-3-1) -15.1% | Potency (CAOV3) | Potency (HeLa) | Potency (SKOV3)
